The list is not random: actives were taken first. Their share in the collection is about 2.8%.
SKKanGAS inh – inhibitors of SKKanGAS S. pyogenes growth in kanamycin (SK-promoter or general growth effect). BacTiter-Glo, 6 h. inhibition, % at 7.5 µM. actives 1.3% (n = 300,000);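 active means mean replicate score, as percent of positive control median, at least 50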;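 further: strain carries kanamycin resistance gene driven by streptokinase promoter and grows in 40 µg/ml kanamycin; loss of luminescence reflects streptokinase promoter inhibition or plain growth inhibition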
Granule exo inh – blocks lytic granule exocytosis; AID 651702; inhibition, % at 10 µM; actives 0.66% (n = 360,000); TALL-104 LAMP-1 surface exposure, flow cytometry; cells stimulated with thapsigargin and PMA;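 active means inhibition above about 55%, limit read from the data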
IDE cell activ – IDE (human) activation, cell-based | P14735 | HEK cells, FAbeta-B cleavage, fluorescence polarization; 0% vehicle, 100% cell-free pure enzyme wells | activation, % at 5.96 µM | actives 0.073% (n = 340,000) | AID 493087;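 active means activation above the mean of all tested compounds plus 3 SD, set per screening campaign, cut at about 17% in these data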
IDE inh – cellular human IDE inhibition; AID 434962; HEK cells, FAbetaB cleavage, fluorescence polarization; P14735; actives 0.41% (n = 320,000); inhibition, % at 5.59 µM;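 active means percent inhibition above the average of all tested compounds plus 3 SD, set per screening campaign, cut at about 16% in these data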;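 further: IDE supplied by intact live HEK cells; FP after avidin binding of uncleaved biotin substrate so inhibition keeps polarization high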
PP1 counter – counter-screen for PP5 inhibitors: inhibitors of human PP1-alpha. P62136. purified PP1alpha, OMFP fluorescence. inhibition, % at 6.7 µM. actives 0.9% (n = 320,000). AID 2235;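 active means inhibition above the mean inhibition of all tested compounds plus 3 SD, computed separately for each screening campaign, cut at about 15% in these data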
Target sequence (P62136 whole entry, looked up): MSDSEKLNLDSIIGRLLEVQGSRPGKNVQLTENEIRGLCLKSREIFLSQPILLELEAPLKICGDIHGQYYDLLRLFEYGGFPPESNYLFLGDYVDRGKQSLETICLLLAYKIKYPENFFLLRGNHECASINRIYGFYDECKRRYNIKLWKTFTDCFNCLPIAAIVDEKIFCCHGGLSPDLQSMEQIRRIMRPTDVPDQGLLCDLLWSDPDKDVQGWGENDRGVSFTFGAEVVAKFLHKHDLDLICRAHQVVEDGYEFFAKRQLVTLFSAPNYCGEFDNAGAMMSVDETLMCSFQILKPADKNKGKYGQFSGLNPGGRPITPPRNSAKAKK
PP5 primary – PP5 (human) phosphatase inhibition. actives 0.18% (n = 320,000). P53041. inhibition, % at 6.7 µM. purified PP5c, OMFP substrate fluorescence;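 active means inhibition above the campaign's mean inhibition across all tested compounds plus 3 SD, cut at about 9.5% in these data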
Hits are given with their value; – = inactive; · = no result shown.

SMILES	SKKanGAS inh	Granule exo inh	IDE cell activ	IDE inh	PP1 counter	PP5 primary
Cc1cccc(C(=O)OCC(=O)Nc2nnc(-c3ccccc3)o2)c1O	98	–	–	–	–	–
CNC(=S)N(Cc1cccs1)Cc1cc2cc(OC)ccc2[nH]c1=O	–	–	34	–	–	–
CCOc1ccccc1C(=O)NC(C(=O)OCC(=O)Nc1nnc(-c2ccccc2)o1)C(C)C (centres undefined)	60	–	–	–	16	–
Cc1ccc(NC2=C(NC(=O)c3ccccc3)C(=O)c3ccccc3C2=O)cc1Cl	74	–	–	–	–	–
COc1cc2[nH]c3c(Cl)ncnc3c2cc1OC	–	–	–	–	–	–
CCN1CC(CN(C)Cc2nc(Cc3ccccc3)no2)CC1=O (centres undefined)	–	–	–	–	–	–
Cc1ccc(C)c(OCCC(=O)OCC(=O)Nc2ccc(Cl)cn2)c1	–	–	–	–	–	–
CCN(Cc1ccccc1)S(=O)(=O)c1ccccc1Br	·	–	–	·	·	·
CCOC(=O)c1c(NC(=O)c2cccs2)sc(CC)c1-c1cccs1	60	–	–	–	–	–
COc1cccc2c1C(=O)c1c(O)c3c(c(O)c1C2=O)C[C@@](O)(C(=O)CO)C[C@@H]3O[C@H]1C[C@H](N)[C@@H](O)[C@H](C)O1	108	–	–	–	–	–
CC(C)NC(=O)c1cc(-c2cccs2)nc2ccccc12	–	–	–	–	–	–
COc1ccc(C2CC(=O)CC(=O)C2n2cncn2)cc1 (centres undefined)	–	–	–	–	–	–
O=C(NC(=S)NNC(=O)c1cc2ccccc2cc1O)c1ccco1	98	–	–	–	–	–
CCN1/C(=C/C=C/C=C/c2sc3ccccc3[n+]2CC)Sc2ccccc21	104	·	·	–	47	–
CC1=N/C(=C/c2cccnc2)C(=O)O1	–	–	–	–	–	–
Cc1ccc(C)c(S(=O)(=O)/N=C2\C=C(NS(=O)(=O)c3ccccc3)C(=O)c3ccccc32)c1	107	–	–	–	–	–
Cc1ccc(NC(=S)N(Cc2ccc(Cl)cc2)Cc2ccc(C(=O)O)cc2)cc1Cl	–	–	–	–	17	–
CCS(=O)(=O)N1CCC(C(=O)Oc2ccc(C)c(C)c2)CC1	–	–	–	–	–	–
CCCCNC(=O)C(NC(=O)c1ccc(-c2ccccc2)cc1)C(=O)c1ccccc1 (centres undefined)	·	–	·	·	·	·
Cc1ccc(Cl)cc1N1CCN(Cc2nc3c(c(=O)[nH]c(=O)n3C)n2Cc2ccccc2F)CC1	79	–	–	–	–	–
COc1ccc(C(=O)NNC(=S)NC(=O)c2cc(-c3ccccc3)nc3ccccc23)cc1	107	–	–	–	–	–
O=C(Nc1cccc2cccnc12)c1ccccc1Cl	–	–	·	–	–	–
COc1cc(/C=C2\C(=N)N3N=C(S(C)(=O)=O)SC3=NC2=O)ccc1OC(=O)c1ccco1	–	–	–	–	–	–
COc1ccc(Cc2[nH]n3c(=O)cc(C(C)C)nc3c2-c2ccccc2)cc1	91	–	–	–	–	–
CC1CCCCC1NC(=O)C1CCC(CNc2c(N3CCCCC3)c(=O)c2=O)CC1 (centres undefined)	–	–	–	–	–	–
SMILES	SKKanGAS inh	Granule exo inh	IDE cell activ	IDE inh	PP1 counter	PP5 primary
O=C(N/N=C/c1ccc2cccc(OCc3ccccc3)c2n1)c1ccc(Br)cc1	–	–	–	–	16.6	–
Cc1ccc(N(Cc2cc3cc(C)ccc3[nH]c2=O)S(=O)(=O)c2ccccc2)cc1	–	–	–	–	–	–
CCOC(=O)c1c(NC(=O)COC(=O)/C=C/c2ccccc2)sc(C(=O)NC)c1C	·	–	–	–	–	–
CC(C)c1ccc(S(=O)(=O)/N=C2\C=C(NS(=O)(=O)c3ccccc3)C(=O)c3ccccc32)cc1	–	–	–	–	–	–
S=C(Nc1ccc(Oc2ccccc2)cc1)NC1CCCC1	–	–	–	–	–	–
CC(C)(C)OC(=O)C[C@@H]1C/C=C\C[C@@H](CC(=O)N(CCO)Cc2ccccc2)C(=O)NC[C@H](c2ccccc2)OC1=O	·	76	–	–	·	·
CCOC(=O)c1c(C)[nH]c(C(=O)N/N=C\c2ccccc2O)c1C	–	–	–	–	–	–
CC1(C)[C@@H](O)CC[C@]2(C)C3C(O)C=C4[C@H]5C[C@@](C)(CO)CC[C@]5(C)CC[C@]4(C)[C@]3(C)CC[C@@H]12 (some centres undefined)	99	–	–	–	–	–
Cc1ccc(N(C)S(=O)(=O)c2c(C)noc2/C=C/N(C)C)cc1	–	–	–	–	–	–
Oc1c(Cl)cc(Cl)cc1C=Nc1cc(C(F)(F)F)ccc1N1CCc2ccccc2C1	87	–	–	–	–	–
CC(C)(C)c1ccc(C(=O)N/N=C/c2ccccn2)cc1	63.4	–	–	–	–	–
Cc1cc(C(F)(F)F)nc(SCC(=O)Nc2c(C)n(C)n(-c3ccccc3)c2=O)n1	–	–	–	–	–	–
CCOc1ccccc1/C=C(\C#N)C1=CCCC1	–	–	–	–	–	–
CCCCCc1cc(=O)oc2c(C(CCN3CCCC(C)C3)c3ccc(N(C)C)cc3)c(OC)cc(OC)c12 (centres undefined)	–	81	–	–	–	–
O=C1COc2ccc(N3C(=O)c4ccccc4C3=O)cc2N1	–	·	·	–	–	–
COc1ccc(Cl)cc1C(=O)NNC(=S)NC(=O)c1cc(-c2ccccc2)nc2ccccc12	80	–	–	–	–	–
COc1ccc(NS(=O)(=O)c2ccc3ccccc3c2)c2ncccc12	94.3	–	–	–	–	–
COc1ccc(-c2csc3ncnc(N4CCN(c5ccccc5Cl)CC4)c23)cc1	55	–	–	–	–	–
O=C(N/N=C/c1sc2ccccc2c1O)c1cccc2ccccc12	91	–	–	–	–	–
O=[N+]([O-])c1ccc(/C=N/N=C/c2ccc([N+](=O)[O-])o2)o1	·	63	–	·	·	·
Cc1cc(N/N=C/c2cccc(Cl)c2)nc(NCc2ccccc2)n1	–	–	–	–	15	–
Cc1ccc(OCC(=O)Nc2ccc(N3CCCC3)cc2)cc1C	–	–	–	–	–	–
CN1C(=O)/C(=C\c2ccccc2F)Sc2ccc(C(=O)NC3CCN(Cc4ccccc4)CC3)cc21	83	–	–	–	–	–
CCOC(=O)c1cc(-c2ccc(OC)cc2)nn1-c1ccccc1C(=O)O	–	–	–	–	17.1	–
Cc1cc(C)cc(N2CCCn3c2nc2c3c(=O)[nH]c(=O)n2C)c1	–	–	–	–	–	–
O=c1c(N=Nc2ccc(O)cc2)c(-c2ccccc2)[nH]n1-c1ccc([N+](=O)[O-])cc1	–	–	–	–	–	–
N#C/C(=C/c1ccc(N2CCOCC2)o1)c1ccc(Cl)cc1	–	82	–	–	–	–
CCN(CC)c1ccc(NC(=O)COC(=O)/C=C/c2nc3ccccc3s2)cc1	–	–	–	–	15	–
